The values that follow come from patent US20060069055, “Delivery of polynucleotides” (published 2006).

The target in this experiment is NF-kB p65/p50 heterodimer (Homo sapiens, UniProt Q04206;P19838 Q04206:1-551,P19838:1-433). Description: EMSA; Table 3 gives 58 for PO. The conditions noted are these: protein: extract; tags: nuclear extract of LPS-stimulated THP-1 cells; dsDNA, one strand shown. From the text: The EMSA assay was employed to characterize oligonucleotide decoys for the NF-κB transcription factor. […] Using the above modified oligonucleotides to compete for binding for the above-mentioned NF-κB family members, it was possible to compare the binding affinity of these oligonucleotides against the high affinity radiolabeled probe and each other. This assay has also enabled the design of a decoy which selectively binds particular members of the NF-κB family. By using increasing concentrations of various oligonucleotides, it was observed that, by deleting or changing targeted residues in the binding site, it was possible to specifically decrease the binding of the decoy molecule to p50/p50 homodimers, while retaining the affinity for p65/p50 and cRel/p50 heterodimers.
Chain of NF-kB p65/p50 heterodimer (Q04206 whole entry, chain 1 of 2): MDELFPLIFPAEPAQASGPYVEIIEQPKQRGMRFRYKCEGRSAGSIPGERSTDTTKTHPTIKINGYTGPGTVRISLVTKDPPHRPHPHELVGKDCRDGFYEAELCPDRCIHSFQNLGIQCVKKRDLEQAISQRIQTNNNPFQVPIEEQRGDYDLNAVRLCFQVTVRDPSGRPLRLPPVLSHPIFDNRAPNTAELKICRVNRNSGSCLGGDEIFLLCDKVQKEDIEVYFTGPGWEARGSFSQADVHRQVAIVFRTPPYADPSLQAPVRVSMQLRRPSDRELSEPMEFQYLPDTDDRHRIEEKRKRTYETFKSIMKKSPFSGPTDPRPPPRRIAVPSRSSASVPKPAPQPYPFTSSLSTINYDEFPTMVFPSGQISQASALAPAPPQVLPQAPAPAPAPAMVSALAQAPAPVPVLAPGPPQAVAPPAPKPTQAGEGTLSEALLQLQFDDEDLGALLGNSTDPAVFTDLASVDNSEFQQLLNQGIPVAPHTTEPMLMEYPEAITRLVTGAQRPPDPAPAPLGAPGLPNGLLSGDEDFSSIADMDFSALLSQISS
Chain of NF-kB p65/p50 heterodimer (P19838 1-433, chain 2 of 2): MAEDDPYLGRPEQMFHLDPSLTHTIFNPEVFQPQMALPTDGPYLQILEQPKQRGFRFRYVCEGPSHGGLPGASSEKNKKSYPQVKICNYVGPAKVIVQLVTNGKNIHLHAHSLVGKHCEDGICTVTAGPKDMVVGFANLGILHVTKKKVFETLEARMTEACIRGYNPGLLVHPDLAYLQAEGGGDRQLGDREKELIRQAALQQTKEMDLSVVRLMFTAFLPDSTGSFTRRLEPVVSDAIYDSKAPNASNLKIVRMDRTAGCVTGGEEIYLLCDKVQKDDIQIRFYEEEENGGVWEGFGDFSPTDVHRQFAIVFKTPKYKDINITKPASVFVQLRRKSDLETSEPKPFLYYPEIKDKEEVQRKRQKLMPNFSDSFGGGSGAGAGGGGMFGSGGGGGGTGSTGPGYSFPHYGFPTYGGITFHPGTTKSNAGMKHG
The NF-κB gel shift assays (EMSA) were performed as follows. A double-stranded oligonucleotide containing a consensus NF-κB binding site (5′ […].GGC 3′) (SEQ ID NO: 26) was end-labeled with γ³²P-ATP using T4 Polynucleotide Kinase (Promega). […] The dried gels were imaged and quantitated using a Typhoon 8600 Phosphorlmager (Amersham) and ImageQuant software. […]
(In EMSA bound probe runs differently from free probe, usually more slowly.)
In turn, AGTTGAGGACTTTCCAGGC displayed an IC50 of 62.4 fold molar excess.
